Test results published in PubChem BioAssay AID1851 (National Center for Advancing Translational Sciences (NCATS), 2009).
Values joined by “and” are separate entries in the source; they are usually repeats but may differ in a detail not shown here. Equal entries are not always repeated. Out of some 16,000 compounds screened, about 5,700 (36%) were called active. Roughly 24% stayed inconclusive and do not appear here. Calls come from the whole dose curve; as a rule, active = well fitted curve in the direction sought with a large enough effect; inconclusive = small, poorly fitted or top-dose-only effect, or effect the other way; inactive = no such curve, though single readings can be large or run the other way. The list shows a part of the results.

Target: Cytochrome P450 1A2 (Homo sapiens) (UniProt P05177)
Sequence (P05177 whole entry, looked up): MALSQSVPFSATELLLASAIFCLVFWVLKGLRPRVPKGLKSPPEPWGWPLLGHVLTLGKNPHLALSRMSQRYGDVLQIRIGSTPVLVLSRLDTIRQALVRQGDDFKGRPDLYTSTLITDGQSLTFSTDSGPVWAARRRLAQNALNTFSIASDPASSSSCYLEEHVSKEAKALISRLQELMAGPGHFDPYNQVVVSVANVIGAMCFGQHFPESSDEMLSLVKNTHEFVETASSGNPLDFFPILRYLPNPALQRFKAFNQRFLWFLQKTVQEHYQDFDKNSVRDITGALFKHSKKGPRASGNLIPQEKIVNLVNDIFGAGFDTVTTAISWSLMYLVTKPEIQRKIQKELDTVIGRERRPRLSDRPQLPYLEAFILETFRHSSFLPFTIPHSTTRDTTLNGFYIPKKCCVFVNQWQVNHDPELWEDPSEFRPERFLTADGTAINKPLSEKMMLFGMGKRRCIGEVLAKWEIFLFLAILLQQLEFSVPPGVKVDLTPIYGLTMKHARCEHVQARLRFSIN
Test: Cytochrome panel assay with activity outcomes
Settings: recombinant CYP, pro-luciferin dealkylation, luminescence, p450-cyp1a2; series mostly up to 57.1 µM; activity, negative = inhibition: at the top concentration
Protocol: The P450 gene superfamily is involved in the metabolism and clearance of xenobiotics. This assay used various human CYP P450 isozymes to measure the dealkylation of various pro-luciferin substrates to luciferin. The luciferin is then measured by luminescence after the addition of a luciferase detection reagent. Pro-luciferin substrate concentration in the assay was equal to its KM for its CYP P450 isozyme. Inhibitors and some substrates limit the production of luciferin, and decrease measured luminescence.
NCGC Assay Protocol Summary:
1, Reagent, 2 uL, Isozyme and Pro-Luciferin
2, Library compounds, 23 nl, 40 uM to 0.24 nM dilution series
3, Controls, 23 nl, Isozyme specific inhibitor
4, Reagent, 2 uL, NADPH regeneration solution
5, Incubation time, 60 min, Isozyme specific temperature
6, Reagent, 4ul, Detection reagent
7, Incubation time, 20 min, Isozyme specific temperature
8, Detection, 1 sec, ViewLux luminescent read
The luciferase-based P450-GloTM Screening Systems were obtained from Promega (Madison, WI) for CYP 1A2 (V9770), CYP 2C9 (V9790), CYP2 C19 (V9880), CYP 2D6 (V9890), and CYP 3A4 Luciferin-PPXE (V9910) and were adapted for 1,536-well microplates and an automated protocol. The control compounds furafylline for 1A2 (F124), sulfaphenazole for CYP 2C9 (S0758), ketoconazole for CYP 2C19 (K1003), quinidine for 2D6 (Q3625), and ketoconazole for 3A4 (K1003) were purchased from Sigma Aldrich (St. Louis, MO). Recombinant P450 enzymes were obtained from baculovirus constructs expressed in insect cells (BD/Gentest).
Medium-binding white solid Kalypsys plates used. Mixtures kept on ice. 1A2: 10 nM 1A2, 100 uM Luc-ME, 100 mM KPO4; 2C9: 10 nM 2C9, 100 uM Luc-H, 25 mM KPO4; 2C19: 5 nM 2C19, 10 uM Luc-H EGE, 50 mM KPO4; 2D6: 5 nM 2D6, 30 uM Luc-ME EGE, 100 mM KPO4; 3A4: 10 nM, 25 uM Luc-PPXE. All amounts are reflected in their final concentration, working concentration is 2x.
NADPH regeneration solution: 1.3 mM NADP+, 3.3 mM glucose-6-phosphate, 3.3 mM MgCl2, 0.4 U/mL glucose-6-phosphate dehydrogenase for all isozymes, 200 mM KPO4 for 3A4. Mixture prepared at RT but kept on ice during automated run.
RT incubation in auxilliary plate hotel for 1A2, 2D6, and 3A4; 37C for 2C9 and 2C19.
Keywords: P450, CYP1A2, CYP2C19, CYP2C9, CYP2D6, CYP3A4, Luciferase, MLSMR, MLSCN, NIH Roadmap, qHTS, NCGC
% is set by controls: 0 for no effect and ±100 for the full control effect.

Row | SMILES | AC50 | activity, negative = inhibition
1 | C=C(C)CN1CC[C@@]23c4c5ccc(O)c4O[C@H]2c2[nH]c4ccccc4c2C[C@]3(O)[C@@H]1C5 | – | -16.9% (inactive)
2 | CN1CC[C@@]2(CCCN(C(=O)c3ccncc3)C2)C1 | – | 2.09% (inactive)
3 | COc1ccc2c(c1)CCC1[C@@H]2CCC2(C)[C@@H](NCCCCCCN3C(=O)C=CC3=O)CC[C@@H]12 (some centres undefined) | – | -3.16% (inactive)
4 | CP(=O)(O)C1=CCNCC1 | – | 5.68% (inactive)
5 | CC(=O)O[C@H]1CC[C@@]2(C)[C@@H](CC[C@H]3[C@H]2CC(=O)[C@@]2(C)[C@@H]3C[C@H]3CC(C)=CC(=O)[C@H]32)C1 | – | -8.97% [at 2.29 µM] (inactive)
6 | CCCCc1ccc(-c2nc(NC(=O)C3C4CCC(O4)C3C(=O)O)sc2C)cc1 (centres undefined) | 15.8 µM (active) | –
7 | COc1cc2c(cc1OC)[C@H](C)NCC2 | – | -1.22% [at 25.6 µM] (inactive)
8 | NCCc1c[nH]c2ccc(OC(=O)C(=O)O)cc12 | 2.51 µM (active) | –
9 | NCCc1c[nH]c2ccc(O)cc12 | 2 µM (active) | –
10 | O=C(O)c1cc(N=Nc2ccc([As](=O)(O)O)cc2)ccc1O | – | -9.91% [at 11.4 µM] (inactive)
11 | CCCN1CC[C@@H]2c3cc(O)ccc3CC[C@H]21 | – | -9.66% (inactive)
12 | CN(C)C(=O)Oc1cc(OC(=O)N(C)C)cc([C@@H](O)CNC(C)(C)C)c1 | – | -3.04% [at 25.6 µM] (inactive)
13 | c1ccc2c(c1)Sc1ccccc1N2C[C@H]1CN2CCC1CC2 | – | -5.29% [at 11.4 µM] (inactive)
14 | CCn1cnc2c(Nc3cccc(Cl)c3)nc(N[C@@H]3CCCC[C@H]3N)nc21 | 15.8 µM (active) | –
15 | CC(=O)OCC1=C(C(=O)O)N2C(=O)[C@@H](N)[C@@H]2SC1 | – | -3.51% [at 25.6 µM] (inactive)
16 | CC1=C(CC[C@H](C)CO)O[C@@H]2C[C@@H]3[C@H]4CC[C@H]5C[C@@H](O)CC[C@]5(C)[C@@H]4CC(=O)[C@@]3(C)[C@@H]12 | – | -21.1% [at 2.29 µM] (inactive)
17 | N[C@@H](CSC1c2ccccc2-c2ccccc21)C(=O)O | 2.51 µM (active) | –
18 | C[C@@H]1OC=C2[C@@H](O)[C@H]3O[C@H]3C(=O)[C@@]23[C@H]1[C@H]1C2=C([C@@H](O)[C@H]4O[C@@H]4C2=O)[C@@H]3O[C@@H]1C | – | 2.27% [at 11.4 µM] (inactive)
19 | CC(C)[C@H](CO)Nc1nc(Nc2cccc(Cl)c2)c2ncn(C(C)C)c2n1 | 0.316 µM (active) | –
20 | O=P(Nc1c(Cl)cccc1Cl)(c1ccccc1)c1nc2c(s1)CCCC2 (centres undefined) | – | -1.03% (inactive)

Row | SMILES | AC50 | activity, negative = inhibition
21 | N#C/C(=C\c1ccc(O)c(O)c1)C(=O)NCCCNC(=O)/C(C#N)=C/c1ccc(O)c(O)c1 | – | -13.5% (inactive)
22 | COC(=O)NC/C=C\c1nc(CC/C=C\C(=O)O[C@H]2C[C@H]3CC(=O)O[C@@H](/C=C\CC(C)C)C[C@@H]4CC[C@H](C)[C@H](C[C@@H](OC)C[C@H](C2)O3)O4)co1 | – | 3.2% [at 11.4 µM] (inactive)
23 | C[C@@]12CC[C@H](O[C@@H]3O[C@H](CO)[C@@H](O)[C@H](O)[C@@H]3O)C[C@@H]1CC[C@H]1[C@H]2CC[C@@]2(C)[C@@H](C3=CCOC3=O)CC[C@]12O | – | -11.7% [at 11.4 µM] (inactive)
24 | CN(C(=O)Cc1ccc(Cl)c(Cl)c1)[C@@H](CN1CCCC1)c1cccc(OCC(=O)O)c1 | – | 2.92% (inactive)
25 | CCNC(=O)[C@@H]1O[C@@H](n2cnc3c(N)ncnc32)[C@@H](O)[C@H]1O | – | 4.94% (inactive)
26 | CCN1C[C@]2(COC)CC[C@H](O)[C@@]34[C@@H]5C[C@H]6[C@@H](OC)[C@H]5[C@](O)(C[C@@H]6OC)[C@@](O)([C@@H](OC)[C@H]23)[C@@H]14 | – | 0.799% [at 25.6 µM] (inactive)
27 | CC(C)(C)CC(=O)NC(=S)Nc1ccccc1C(F)(F)F | 11.2 µM (active) | –
28 | c1ccc2nc(N3CCNCC3)ccc2c1 | 1.58 µM (active) and 1.26 µM (active) and 251 nM (active) | –
29 | C[C@H](N)Cc1c[nH]c2ccc(O)cc12 | – | -15.7% (inactive)
30 | NO | – | -18.7% (inactive)
31 | O=C(NC1CCCCC1)NC1CC2CCC(C1)N2Cc1nnnn1Cc1ccc2c(c1)OCO2 (centres undefined) | – | -28.4% (inactive)
32 | O=c1c2ccccc2nc(N2CCCC2)n1-c1ccc(Cl)cc1 | 5.01 µM (active) | –
33 | CCOC(=O)c1[nH]c(C)c(C(=O)N2CCC3(CC2)OCCO3)c1C | – | -26.6% (inactive)
34 | COc1cc([C@@H](O)CN)ccc1O | – | 2.29% (inactive)
35 | O=C(O)/C=C\c1ccc[c]([Sb](=[O])([OH])[OH])c1 | – | -9.5% [at 2.29 µM] (inactive)
36 | C[C@H](CCC(=O)O)[C@H]1CC[C@]2(C)[C@@H]3C(=O)C[C@H]4C(C)(C)[C@@H](O)CC[C@]4(C)[C@H]3C(=O)C[C@@]12C | – | -10.7% [at 11.4 µM] (inactive)
37 | COCCCN1Cc2ccccc2C1=N | – | 5.31% (inactive)
38 | CCC12C=CCN3CCC4(c5cc(Br)c(OC)cc5N(C)C4C(O)(C(=O)OC)C1OC(C)=O)C32 (centres undefined) | – | -4.2% (inactive)
39 | c1ccc(N2CC3(CCNCC3)C2)cc1 | – | 3.8% (inactive)
40 | COc1ccc2c(c1OC)CN1CCc3cc4c(cc3[C@H]1C2)OCO4 | 1.58 µM (active) | –

Row | SMILES | AC50 | activity, negative = inhibition
41 | O=C(O)[C@H]1[C@H](C(=O)O)[C@H]2CC[C@@H]1O2 | – | 2.38% (inactive)
42 | CCCCCCCC/C=C\CCCCCCCC(N)=O | 6.31 µM (active) | –
43 | Cc1nccc2c1[nH]c1ccccc12 | 1.26 µM (active) and 631 nM (active) | –
44 | NCCCN1CCN(c2ccccc2)CC1 | – | -15.9% [at 11.4 µM] (inactive)
45 | NCCc1c[nH]c2ccc(C(N)=O)cc12 | 6.31 µM (active) and 1.26 µM (active) | –
46 | O=C(Cn1ncc2ccsc2c1=O)N1CCC2(CC1)OCCO2 | – | -10% (inactive)
47 | CC[C@@H]1CN2CCc3cc(OC)c(OC)cc3[C@H]2C[C@@H]1C[C@@H]1NCCc2cc(OC)c(OC)cc21 | – | -2.31% (inactive)
48 | c1ccc(CN2CCC3(CCNCC3)CC2)cc1 | – | -13.6% (inactive)
49 | O=C(O)CNC(=O)[C@@H](CS)Cc1ccccc1 | – | -4.85% [at 25.6 µM] (inactive)
50 | CC(C)c1ccc(C(c2c(O)c3ccccc3oc2=O)c2c(O)c3ccccc3oc2=O)cc1 | – | -18.8% [at 2.29 µM] (inactive)
51 | COc1cc2c(cc1OC)[C@]13CC[N@+]4(C)CC5=CCO[C@H]6CC(=O)N2[C@@H]1[C@@H]6[C@@H]5C[C@]34O | – | -11.4% [at 2.29 µM] (inactive)
52 | C[C@]12CC[C@@H]3C(=CCc4cc(O)ccc43)[C@@H]1CCC2=O | 10 µM (active) | –
53 | CCCCc1ccc2nc(NC(=O)OC)[nH]c2c1 | 0.501 µM (active) | –
54 | COC1=C[C@H]2C3=C([C@H]2C1=O)[C@H](NC(C)=O)CCc1cc(OC)c(OC)c(OC)c13 | inactive | –
55 | NCC[Se][Se]CCN | 3.16 µM (active) | –
56 | COC(=O)Nc1nc2ccc(C(=O)c3cccs3)cc2[nH]1 | 1.58 µM (active) | –
57 | CC(C(=O)c1c[nH]c2ccccc12)N1CCSCC1 (centres undefined) | 15.8 µM (active) | –
58 | c1cc(CN2CC3(CCNCC3)C2)ccn1 | – | -9.36% (inactive)
59 | C[N+]1([O-])[C@@H]2CC[C@H]1CC(OC(=O)[C@@H](CO)c1ccccc1)C2 (some centres undefined) | – | 0.733% [at 25.6 µM] (inactive)
